Measured values reported in PubChem BioAssay (Tox21).
Where “and” joins values, the source holds several entries; their conditions need not be identical. Equal values may be shown once. Inconclusive results are not listed. A structure can be active in one record and inactive in another. Calls of active or inactive are those of the source. Unless noted, calls follow the shape of the dose curve; as a rule, active = well fitted curve in the direction sought with a large enough effect in the repeat runs; inconclusive = weak or mixed curves; inactive = no such curve, though single readings can be large; an effect the other way counts as inactive or inconclusive.

Tests used:
[1] = qHTS assay to identify small molecule antagonists of the glucocorticoid receptor (GR) signaling pathway - cell viability counter screen (AID 720693); also: nearly all actives have a fitted effect of over 55% in size; also: potency is read from the fitted curve at half-maximal effect
[2] = qHTS assay for identifying genotoxic compounds that show differential cytotoxicity against isogenic chicken DT40 cell lines with known DNA damage response pathways - wild type cell line (AID 743012); also: nearly all actives have a fitted effect of over 60% in size; also: potency is read from the fitted curve at half-maximal effect
In short: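 Using parental DT40 (300 cells/well), compounds delivered in DMSO incubate 40 h at 37 C/5% CO2. CellTiter-Glo reagent then stands 30 min at room temperature, and luminescence gives cell viability.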

[3] = qHTS assay for identifying genotoxic compounds that show differential cytotoxicity against isogenic chicken DT40 cell lines with known DNA damage response pathways - Rev3 mutant cell line (AID 743014); also: nearly all actives have a fitted effect of over 55% in size; also: potency is read from the fitted curve at half-maximal effect
[4] = qHTS assay for identifying genotoxic compounds that show differential cytotoxicity against isogenic chicken DT40 cell lines with known DNA damage response pathways - Rad54/Ku70 mutant cell line (AID 743015); also: nearly all actives have a fitted effect of over 60% in size; also: potency is read from the fitted curve at half-maximal effect
[5] = qHTS assay to identify small molecule antagonists of the androgen receptor (AR) signaling pathway - cell viability counter screen (AID 743033; also: nearly all actives have a fitted effect of over 45% in size; also: potency is read from the fitted curve at half-maximal effect)
[6] = molecular target: Androgen receptor (Homo sapiens) (UniProt P10275); assay: qHTS assay to identify small molecule agonists of the androgen receptor (AR) signaling pathway using the MDA cell line (AID 743040; also: nearly all actives have a fitted effect of over 20% in size; also: potency is read from the fitted curve at half-maximal effect)
Chain of Androgen receptor (Homo sapiens) (P10275 whole entry, looked up): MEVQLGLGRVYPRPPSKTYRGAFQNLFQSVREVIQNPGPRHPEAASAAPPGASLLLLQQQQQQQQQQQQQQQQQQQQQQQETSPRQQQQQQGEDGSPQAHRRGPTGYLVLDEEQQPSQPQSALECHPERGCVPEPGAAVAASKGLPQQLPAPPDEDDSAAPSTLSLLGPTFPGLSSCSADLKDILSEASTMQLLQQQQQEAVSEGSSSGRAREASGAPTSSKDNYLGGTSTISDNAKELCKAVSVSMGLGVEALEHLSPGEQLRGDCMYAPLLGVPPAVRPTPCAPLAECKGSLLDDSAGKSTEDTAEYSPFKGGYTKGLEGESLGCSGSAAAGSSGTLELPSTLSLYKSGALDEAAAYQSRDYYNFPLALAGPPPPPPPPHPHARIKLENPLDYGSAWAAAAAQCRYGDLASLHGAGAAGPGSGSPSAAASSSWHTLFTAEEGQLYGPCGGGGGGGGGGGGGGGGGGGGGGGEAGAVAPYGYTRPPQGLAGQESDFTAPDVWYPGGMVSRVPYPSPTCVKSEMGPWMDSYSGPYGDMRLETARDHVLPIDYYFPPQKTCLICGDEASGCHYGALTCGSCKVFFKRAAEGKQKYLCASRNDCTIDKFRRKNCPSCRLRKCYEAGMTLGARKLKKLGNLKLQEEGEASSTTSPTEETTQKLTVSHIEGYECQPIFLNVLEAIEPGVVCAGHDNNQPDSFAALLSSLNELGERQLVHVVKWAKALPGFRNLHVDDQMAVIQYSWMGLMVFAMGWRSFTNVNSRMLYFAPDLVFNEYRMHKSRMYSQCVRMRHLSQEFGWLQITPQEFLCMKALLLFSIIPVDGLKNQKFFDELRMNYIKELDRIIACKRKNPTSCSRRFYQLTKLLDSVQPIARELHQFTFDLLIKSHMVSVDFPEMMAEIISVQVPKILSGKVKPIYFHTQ
In short: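 Cells plated, 5 h at 37C/0% CO2; compound or DMSO pinned; 16 h at 37C; ONE-Glo added; luminescence measured after 30 min at room temperature. Reporter line: MDA-kb2 with MMTV-luciferase responsive to AR and GR.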

[7] = molecular target: Androgen receptor (Homo sapiens) (UniProt P10275); assay: qHTS assay to identify small molecule antagonists of the androgen receptor (AR) signaling pathway using the MDA cell line (AID 743042; also: nearly all actives have a fitted effect of over 55% in size; also: potency is read from the fitted curve at half-maximal effect)
In short: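 Antagonist mode: compounds plus R1881 agonist added to MDA-kb2 AR-luc cells, incubated 16 h at 37C. Luciferase reporter luminescence quantified, with multiplexed CellTiter-Fluor readout for cell viability.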

[8] = molecular target: Androgen receptor (Homo sapiens) (UniProt P10275); assay: qHTS assay to identify small molecule antagonists of the androgen receptor (AR) signaling pathway (AID 743035; active = well fitted inhibition curve with a large enough effect in the signal ratio in the repeat runs, not every such curve was filed as active; the % refers to the signal ratio; also: potency is read from the fitted curve at half-maximal effect)
In short: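 Using qHTS, AR-UAS-bla GripTite HEK293 cells received compound, then R1881, and were cultured 16 h at 37C/5% CO2 before a 2 h room-temperature LiveBLAzer B/G FRET substrate step and fluorescence measurement.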

[9] = molecular target: Androgen receptor (Homo sapiens) (UniProt P10275); assay: qHTS assay to identify small molecule agonists of the androgen receptor (AR) signaling pathway (AID 743036; active = well fitted activation curve with a large enough effect in the signal ratio in the repeat runs, with a control signal flat, not every such curve was filed as active; the % refers to the signal ratio)
In short: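 Agonist activity was scored by beta-lactamase reporter fluorescence in stably transfected HEK293 cells exposed to compounds for 16 h at 37C and 5% CO2. Substrate loading took 2 h at room temperature.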

[10] = qHTS assay to identify small molecule antagonists of the androgen receptor (AR) signaling pathway using the MDA cell line - cell viability counter screen (AID 743041; also: nearly all actives have a fitted effect of over 45% in size; also: potency is read from the fitted curve at half-maximal effect)
In short: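 Cells were plated at 3,000 per well and left 5 h. Compounds in DMSO were then pinned in, followed by R1881. After 16 h at 37C, CellTiter-Fluor fluorescence gave viability.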

Measured: Potency

O=C1c2ccccc2-c2n[nH]c3cccc1c23
inactive: [1] | [5] | [6] | [7]
active: [2] 9.44 µM | [3] 11.9 µM | [4] 9.44 µM

CC1(C)CCC(NC(=O)[C@@H](N)CCC(=O)O)CC1
inactive: all assays above

COc1c(O)cc2c(c1O)[C@@H]1O[C@H](CO)[C@@H](O)[C@H](O)[C@H]1OC2=O
not listed: [9]
inactive: all other assays above

C[C@@H]1C(=O)NC2=Nc3cccc(Cl)c3CN21
inactive: all assays above

CCc1ncnc2cc(OC)c(OC)cc12
not listed: [9]
inactive: all other assays above

NC(N)=NCc1cccc(I)c1
inactive: [1] | [5]
active: [2] 5.96 µM and 8.41 µM | [3] 8.41 µM and 11.9 µM | [4] 6.68 µM and 7.5 µM

CCCCCCCCCCCCCCCC(=O)OC[C@H](COP(=O)([O-])OCC[N+](C)(C)C)OC(=O)CCCCCCCCCCCCCCC
inactive: all assays above

CC[C@@]1([C@@H]2O[C@@H]([C@H]3O[C@@](O)(CO)[C@H](C)C[C@@H]3C)C[C@@H]2C)CC[C@H]([C@]2(C)CC[C@]3(C[C@H](O)[C@@H](C)[C@@H]([C@@H](C)[C@@H](OC)[C@H](C)C(=O)O)O3)O2)O1 (stereo in doubt)
active: [2] 473 nM and 531 nM | [3] 376 nM and 531 nM | [4] 531 nM and 596 nM
inactive: [1]

O=C1C2CC3CC1CC(O)(C3)C2
inactive: all assays above

CCC[C@@H]1C[C@@H](C(=O)N[C@@H]([C@H]2O[C@H](SC)[C@H](OP(=O)(O)O)[C@@H](O)[C@H]2O)[C@H](C)Cl)N(C)C1
inactive: all assays above

NC(N)=NCC1COC2(CCCCC2)O1 (stereo unspecified)
not listed: [9]
inactive: all other assays above

CC[C@H]1OC(=O)[C@H](C)C(=O)[C@H](C)[C@@H](O[C@@H]2O[C@H](C)C[C@H](N(C)C)[C@H]2O)[C@](C)(OC)C[C@@H](C)C(=O)[C@H](C)[C@H]2N(CCCCn3cnc(-c4cccnc4)c3)C(=O)O[C@]12C
active: [2] 4.22 µM | [4] 6.68 µM
5.96 µM (active) and inactive: [3]
inactive: [1]

CC(C)NCC1CCc2cc(CO)c([N+](=O)[O-])cc2N1 (stereo unspecified)
inactive: all assays above

C[N+]1(CCCCC[N+]2(C)CCCC2)CCCC1
inactive: all assays above

CCC1OC(=O)C[C@@H](O)[C@H](C)[C@@H](O[C@@H]2O[C@H](C)C[C@H](N(C)C)[C@H]2O)[C@@H](CC=O)C[C@@H](C)C(=O)/C=C/[C@]2(C)OC2C1C (stereo partly specified)
active: [2] 11.9 µM and 4.73 µM | [3] 21.1 µM and 8.41 µM | [4] 16.8 µM and 7.5 µM | [7] 26.6 µM and 23.7 µM
not listed: [8]
inactive: all other assays above

Cc1cc(-c2ccc(N=Nc3ccc4c(S(=O)(=O)O)cc(S(=O)(=O)O)c(N)c4c3O)c(C)c2)ccc1N=Nc1ccc2c(S(=O)(=O)O)cc(S(=O)(=O)O)c(N)c2c1O
inactive: [1] | [5]
active: [2] 23.7 µM | [3] 23.7 µM | [4] 11.9 µM and 23.7 µM

CN1CCN(CCCN2c3ccccc3Sc3ccc(Cl)cc32)CC1
active: [1] 23.9 µM | [2] 5.96 µM | [3] 7.5 µM | [4] 8.41 µM | [5] 23.9 µM

O=C(O)Cc1nn(Cc2ccc(Br)cc2F)c(=O)c2ccccc12
inactive: all assays above

Cc1cc(=O)c(C(=O)N[C@@H](C(=O)N[C@@H]2C(=O)N3C(C(=O)O)=C(CSc4nnnn4C)CS[C@H]23)c2ccc(O)cc2)c[nH]1
inactive: all assays above

CCOC(=O)[C@H](CCc1ccccc1)N[C@@H](C)C(=O)N1[C@H](C(=O)O)C[C@H]2CCCC[C@@H]21
inactive: all assays above

Cc1cc(CC(C)CC(C)(C)C)n(O)c(=O)c1 (stereo unspecified) (tested in a mixture with another compound)
inactive: [5]
active: [1] 15.1 µM | [2] 11.9 µM | [3] 11.9 µM | [4] 13.3 µM

COc1ccc([C@@H]2CC(=O)c3c(O)cc(O[C@@H]4O[C@H](CO[C@@H]5O[C@@H](C)[C@H](O)[C@@H](O)[C@H]5O)[C@@H](O)[C@H](O)[C@H]4O)cc3O2)cc1O
not listed: [8]
inactive: all other assays above

Oc1ccc(Cl)c2c1CCC2
inactive: all assays above

Cc1cc(C(=O)NCCc2ccc(S(=O)(=O)NC(=O)NN3CCCCCC3)cc2)no1
inactive: all assays above

COc1ccc(/C=C/C(=O)O)cc1
inactive: all assays above

C=C1[C@@H]2CC[C@@H](C2)C1(C)C
inactive: [1] | [2] | [3] | [4]

C/C=C/C1=C(C(=O)O)N2C(=O)[C@@H](NC(=O)[C@H](N)c3ccc(O)cc3)[C@H]2SC1
not listed: [9]
inactive: all other assays above

CCOc1ccc([N+](=O)[O-])cc1
active: [1] 35.2 µM | [2] 62 µM | [3] 31.1 µM | [4] 43.9 µM
inactive: [5]

CN(C[C@@H](CC[N+]12CCC(C3CCCCC3)(CC1)CC2)c1ccc(Cl)c(Cl)c1)C(=O)c1cc(C(F)(F)F)cc(C(F)(F)F)c1
active: [1] 17.4 µM | [2] 6.86 µM | [3] 9.69 µM | [4] 8.63 µM | [5] 19.5 µM | [10] 61.1 µM | [7] 54.5 µM
inactive: [6]

CN(C)CCc1c[nH]c2ccc(Cn3cncn3)cc12
inactive: all assays above

CC1(C)C[C@@H]1C(=O)N/C(=C\CCCCSC[C@H](N)C(=O)O)C(=O)O
inactive: all assays above

C[C@H]1O[C@@H](O[C@H]2CC[C@@]3(C)[C@H](CC[C@@H]4[C@@H]3C[C@@H](O)[C@]3(C)[C@@H](C5=CC(=O)OC5)CC[C@]43O)C2)C[C@H](O)[C@@H]1O[C@H]1C[C@H](O)[C@H](O[C@H]2C[C@H](O)[C@H](O[C@@H]3O[C@H](CO)[C@@H](O)[C@H](O)[C@H]3O)[C@@H](C)O2)[C@@H](C)O1
active: [1] 1.34 µM | [2] 1.33 µM | [3] 1.33 µM | [4] 1.5 µM | [5] 0.268 µM | [8] 1.2 µM
inactive: [10]

C[N+](C)(C)CCOP(=O)(O)OP(=O)([O-])OC[C@H]1O[C@@H](n2ccc(N)nc2=O)[C@H](O)[C@@H]1O
not listed: [6]
inactive: all other assays above

CC[C@@H](C(=O)[C@@H](C)[C@@H](O)[C@H](C)CCc1ccc(C)c(O)c1C(=O)O)[C@H]1O[C@](CC)([C@H]2CC[C@](O)(CC)[C@H](C)O2)C[C@@H]1C
inactive: [7]
active: [1] 23.9 µM | [2] 5.96 µM | [3] 4.73 µM | [4] 6.68 µM | [5] 6.74 µM | [8] 15.1 µM | [6] 1.88 µM | [10] 11.1 µM
